Results reported in PubChem BioAssay (NCATS).
Results filed as inconclusive are left out. Values without a mark were called inactive. Calls of active or inactive are those of the source. Calls follow the shape of the dose curve; as a rule, active = well fitted curve in the direction sought with a large enough effect; inconclusive = small, poorly fitted or top-dose-only effect, or another doubt; inactive = no such curve, though single readings can be large; an effect the other way counts as inactive or inconclusive. Where a SMILES comes first, the peptide text is derived from it. [ ]: non-standard residue; d: D form. The star is where a group is joined. Benzoyl(4-tBu) = CC(C)(C)c1ccc(C(=O)*)cc1; Lys(Et2) = CCN(CC)CCCC[C@H](N)C(=O)O

Experiment: qHTS to identify inhibitors of the type 1 interferon - major histocompatibility complex class I in skeletal muscle: primary screen against the NCATS Mechanism Interrogation Plate v5.0 (MIPE) Libary (AID 1347411); also: nearly all actives have a fitted effect of over 65% in size;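 as to activity change, negative = inhibition: plate controls were vehicle for no effect and reference inhibitor for full effect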
Conditions: iHSKM cells + IFN-b, HiBiT-tagged MHC-I luminescence, 24 h; series mostly up to 45.8 µM; activity change, negative = inhibition: at the top concentration
How it was run: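 Immortalized human C25cl48 myoblasts with HiBit knocked into endogenous HLA-B*08:01 were stimulated with 4.0 ng/ml IFN-beta and exposed to compounds (11-point 1:3 titration, top 46 uM final) for 24 hrs at 37 C; HiBiT lytic luminescence measured.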
Potency is read from the fitted curve at half-maximal effect.

| Structure (SMILES) | activity change, negative = inhibition | Potency |
| --- | --- | --- |
| CCN(CC)CCCC[C@H](NC(=O)[C@H](CC(C)C)NC(=O)[C@H](C)NC(=O)[C@H](Cc1ccccc1)NC(=O)c1ccc(C(C)(C)C)cc1)C(=O)N[C@@H](CO)C(=O)OC ({Benzoyl(4-tBu)}-FAL[Lys(Et2)]S-OMe) | -14.8% | – |
| CO[C@H]1/C=C/O[C@@]2(C)Oc3c(C)c(O)c4c(O)c(c5c(nc6cc(C)ccn65)c4c3C2=O)NC(=O)/C(C)=C\C=C\[C@H](C)[C@H](O)[C@@H](C)[C@@H](O)[C@@H](C)[C@H](OC(C)=O)[C@@H]1C | -26.9% | – |
| COC(=O)[C@H]1[C@@H](O)[C@@]2(O)c3c(OC)cc(O[C@@H]4O[C@@H]([C@@H](O)CO)CO[C@H]4OC)cc3O[C@@]2(c2ccc(OC)cc2)[C@@H]1c1ccccc1 | 2.34% | – |
| COc1nc(N)nc2c1ncn2C1OC(CO)C(O)C1O (stereo not drawn) | -6.72% | – |
| O=C(CCCCCCC(=O)N/N=C/c1ccc(N(c2ccccc2)c2ccccc2)cc1)NO | – | 18.6 µM (active) |
| O=C(O)CCNc1cc(N2CCc3ccccc3CC2)nc(-c2cccnc2)n1 | -2.28% | – |
| Cc1cc(-c2cnn3c(NCC4CC(C)(O)C4)cc(Oc4cccnc4)nc23)ccc1C(=O)NC1CC1 (stereo not drawn) | -24.9% [at 5.1 µM] | – |
| CC(C)n1c(=O)cc(N[C@@H](C)c2ccccc2)[nH]c1=O | 21.4% | – |
| O=C(O)C[C@H]1CCc2c1[nH]c1ccc(OCc3ccc(C4CCCC4)c(C(F)(F)F)c3)cc21 | -24.8% | – |
| Cn1cc(/C=C/C(=O)c2cccc(F)c2)cc1/C=C/C(=O)NO | -21.1% | – |
| Nc1nccc(-c2c(-c3ccc(F)cc3)ncn2C2CCN(Cc3ccon3)CC2)n1 | -5.96% | – |
| CC1(C)S[C@H]2[C@H](NC(=O)[C@@H](N)c3ccc(O)cc3)C(=O)N2[C@H]1C(=O)O | -1.39% | – |
| CC(C)(NS(=O)(=O)c1ccc2c(Cl)cnc(N=C(N)N)c2c1)C(=O)O | 1.66% | – |
| CCS(=O)(=O)N1CCC(C(C)n2c(C)c(C(=O)NCc3c(OC)cc(C)[nH]c3=O)c3ccccc32)CC1 (stereo not drawn) | -2.46% | – |
| CN1CCN(C(=O)[C@H]2[C@@H](C(=O)O)[C@H]3CC[C@@H]2O3)CC1 | -7.67% [at 8.44 µM] | – |
| CC(=O)N1CCN(c2ccc(NC(=O)Cc3cnc(-c4ccnc(F)c4)c(C)c3)nc2)CC1 | -13.3% | – |
| O=C(O)CCCCN(CCc1ccccc1OCc1ccc(CCc2ccccc2)cc1)Cc1ccc(C(=O)O)cc1 | 21.8% | – |
| CC(=O)N[C@H]1[C@H](O[C@@H]2c3ccc(c(Cl)c3)Oc3cc4cc(c3O[C@@H]3O[C@H](CO)[C@@H](O)[C@H](O)[C@H]3NC(=O)CCCCCCCC(C)C)Oc3ccc(cc3Cl)C[C@H]3NC(=O)[C@H](N)c5ccc(O)c(c5)Oc5cc(O)cc(c5)[C@H](NC3=O)C(=O)N[C@H]4C(=O)N[C@H]3C(=O)N[C@@H]2C(=O)N[C@@H](C(=O)O)c2cc(O)cc(O[C@H]4O[C@H](CO)[C@@H](O)[C@H](O)[C@@H]4O)c2-c2cc3ccc2O)O[C@H](CO)[C@@H](O)[C@@H]1O | 5.09% | – |
| O=C(Nc1cccc(C(F)(F)F)c1)c1cccc2cc(Oc3cc(CO)ncn3)ccc12 | -11.2% | – |
| NC1=N[C@@]2(c3cc(NC(=O)c4ccc(F)cn4)ccc3F)COC[C@H]2CS1 | 13.2% | – |
| C[C@@H]1CC(=O)Nc2cccc(-c3ccc4c(c3)c(-c3cnn(C)c3)nn4C)c2N1 | 0.179% | – |
| C=C1C[C@H]2C=Nc3cc(OCCCOc4cc5c(cc4OC)C(=O)N4CC(=C)C[C@H]4C=N5)c(OC)cc3C(=O)N2C1 | 21.5% | – |
| O=c1ncccn1[C@@H]1O[C@H](CO)[C@@H](O)[C@H]1O | -14.3% | – |
| CONC(=O)Nc1ccc(-c2sc3c(c2CN(C)C)c(=O)n(-c2ccc(OC)nn2)c(=O)n3Cc2c(F)cccc2F)cc1 | 23.9% | – |
| CC(C)(O)CC[C@@H](O)[C@](C)(O)[C@H]1CC[C@@]2(O)C3=CC(=O)[C@@H]4C[C@@H](O)[C@@H](O)C[C@]4(C)[C@H]3CC[C@]12C | -17.2% | – |
| Cc1c(-c2c(-c3ccc(F)o3)sc3ncnc(O[C@@H](Cc4ccccc4OCc4ccnn4CC(F)(F)F)C(=O)O)c23)ccc(OCCN2CCN(C)CC2)c1Cl | 0.156% | – |

Experiment: Primary qHTS for inhibitors of nuclear receptor binding SET domain protein 2 (NSD2) in an isogenic RCH-ACV NSD2 p.E1099K mutant (9B) (AID 1645876); also: nearly all actives have a fitted effect of over 70% in size; as to activity change, negative = viability loss: % is scaled to controls: 0 for no effect and ±100 for the full control effect
Conditions: RCH-ACV (leukaemia line) NSD2 E1099K (9B) viability, CellTiter-Glo, 72 h; series mostly up to 44.9 µM; activity change, negative = viability loss: at the top concentration; outcome: at the top concentration

| Structure (SMILES) | Potency | activity change, negative = viability loss |
| --- | --- | --- |
| CC[C@@]1(O)C(=O)OCc2c1cc1n(c2=O)Cc2c-1nc1ccccc1c2CCNC(C)C | 0.0042 µM (active) | – |
| COc1ccc2[nH]c3c(c2c1)CCN[C@]31CS[C@@H]2c3c(OC(C)=O)c(C)c4c(c3[C@H](COC1=O)N1[C@@H]2[C@H]2c3c(cc(C)c(OC)c3O)C[C@@H]([C@@H]1O)N2C)OCO4 | 0.0017 µM (active) | – |
| CCC(C)CNCC(=O)N1CCc2sccc2C1c1cccc(C)n1 (stereo not drawn) | – | 0.428% |
| CS(=O)(=O)c1ccc(-c2cnc(NCc3ccco3)n3cnnc23)cc1 | – | 6.03% |
| O=c1c(-c2ccc(O)cc2)coc2c([C@@H]3O[C@H](CO)[C@@H](O)[C@H](O)[C@H]3O)c(O)ccc12 | – | 5.58% |
| CCC(=O)O[C@]1(C(=O)CO)CC[C@H]2[C@@H]3CCC4=CC(=O)CC[C@]4(C)[C@H]3CC[C@@]21C | – | -26.1% |
| O=S(=O)(Nc1ccc(-c2cccnc2)c2cccnc12)c1cccc(C(F)(F)F)c1 | 7.42 µM (active) | – |
